Experimental findings from PubChem BioAssay are described below.

Activity calls are given as the source filed them. How the calls were made is not given here.

In this test the target is Pantothenate synthetase (Mycobacterium tuberculosis (strain ATCC 25618 / H37Rv)) (UniProt P9WIL5). Kind of test: Coupled enzyme confirmation of inhibitors against recombinant Mtb PanC (AID 375).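 Further: 0% = full reaction with vehicle and 100% = no enzyme background.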 The conditions noted are these: coupled enzyme assay; at 10 µM, active compounds read high.
Sequence of Pantothenate synthetase (Mycobacterium tuberculosis (strain ATCC 25618 / H37Rv)) (P9WIL5 whole entry, looked up): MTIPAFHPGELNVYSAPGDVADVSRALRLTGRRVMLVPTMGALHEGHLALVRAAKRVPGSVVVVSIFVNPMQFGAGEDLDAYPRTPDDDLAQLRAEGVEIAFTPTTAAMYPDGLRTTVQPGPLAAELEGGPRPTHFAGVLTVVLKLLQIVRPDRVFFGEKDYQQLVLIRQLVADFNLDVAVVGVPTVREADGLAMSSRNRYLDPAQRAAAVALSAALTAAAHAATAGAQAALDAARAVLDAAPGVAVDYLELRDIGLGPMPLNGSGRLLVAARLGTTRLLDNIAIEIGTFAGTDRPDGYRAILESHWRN
As to `O=C(C1COc2ccccc2O1)N1CCCC1` (stereo not given), the inhibition was 0% (inactive).

Turning to `O=C(Nc1cnn(C23CC4CC(CC(C4)C2)C3)c1)c1cnn2c(C(F)(F)F)cc(-c3ccco3)nc12`, the inhibition is 0% (inactive).

Regarding `CCN(CC)CCOC(=O)C1(c2ccc(OC)c(OC)c2)CCCC1`, the inhibition is 12% (inactive).

Take `Oc1ccccc1-c1cc(C(F)(F)C(F)F)[nH]n1`: the inhibition was 0% (inactive).

For the molecule `O=c1oc2ccccc2n1CCn1c2ccccc2c2nc3ccccc3nc21`, the inhibition is 0% (inactive).

`CCOc1cc(C(=O)N2CCN(c3ccccc3)CC2)cc(OCC)c1OCC`: the inhibition is 3% (inactive).

As to `CC(=O)NC(CCS(C)(=O)=O)C(=O)Nc1cc(C)on1` (stereo not given), the inhibition was 0% (inactive).

On to `C=CCSc1nc2c(c(=O)[nH]c(=O)n2C)n1CC`, for which the inhibition is 2% (inactive).

Turning to `CCOc1ccc2cc(C#N)c(SCC(=O)N3CCCC3)nc2c1`, the inhibition is 0% (inactive).

Turning to `Cc1cccc(OCC(=O)N2CCC(c3ccccc3)C2)c1` (stereo not given), the inhibition was 3% (inactive).

With `N#Cc1c(N2CCOCC2)nc(N2CCCCC2)c2c1CCN(C1CCCCC1)C2`, the inhibition is 0% (inactive).

`COCCN1C(=O)C(=O)/C(=C(/O)c2ccc(OC(C)C)cc2)C1c1cccnc1` (stereo not given): the inhibition is 0% (inactive).

Take `COc1ccccc1N1CCN(c2cc(N3CCCC3)nc(C)n2)CC1`: the inhibition was 0% (inactive).

Take `CC(C)CC(=O)N1CCN(S(=O)(=O)c2ccc(F)cc2)CC1`: the inhibition is 0% (inactive).

Consider `CC(=O)NC(C)C(=O)OCC(=O)Nc1ccc(Br)cc1` (stereo not given), for which the inhibition is 0% (inactive).

In the case of `CCN(c1cccc(C(F)(F)F)c1)S(=O)(=O)c1ccc2c(c1)CCN2C(=O)C1CC1`, the inhibition is 3% (inactive).

On to `CS(=O)(=O)NCCSCc1c(F)cccc1Cl`, for which the inhibition is 3% (inactive).

As to `CCn1c(Cc2ccccc2)nnc1SCC(=O)Nc1ccc(N2CCOCC2)c(Cl)c1`, the inhibition is 6% (inactive).

On to `COc1cccc(N2CCN(c3c4c(nc5ncnn35)CCC4)CC2)c1`, for which the inhibition is 0% (inactive).

As for `CCCCS(=O)(=O)NC1=NCN(CCOC(=O)c2ccccc2)CN1`, the inhibition is 0% (inactive).

Regarding `O=C(CCN1C(=O)C2C3C=CC(C3)C2C1=O)N1CCN(c2ccccc2Cl)CC1` (stereo not given), the inhibition is 3% (inactive).

As to `Cc1ccc(C)c(N2C(=O)CN=C2Nc2ccccc2Cl)c1`, the inhibition was 4% (inactive).

Turning to `CC1(C)CC(=O)C2=C(C1)NC(=O)CC2C(=O)NCc1ccc(F)cc1` (stereo not given), the inhibition was 0% (inactive).

Consider `Cc1sc2ncnc(SCC(=O)N3CCCC3)c2c1C`, for which the inhibition is 0% (inactive).

In the case of `O=c1c2[nH]c3ccccc3c2ncn1CCCn1ccnc1`, the inhibition is 0% (inactive).

Regarding `CCc1nc2sc3ccccc3c(=O)c2c(=O)n1Cc1ccco1`, the inhibition was 0% (inactive).

Consider `C1CCC(C(CC2CCCCN2)C2CCCCC2)CC1` (stereo not given), for which the inhibition was 3% (inactive).

`O=C(O)c1ccc(COc2c(F)c(F)cc(F)c2F)cc1`: the inhibition is 0% (inactive).

In the case of `Nc1nc2ccccc2n1/N=C/c1ccc(Br)cc1`, the inhibition is 1% (inactive).

Turning to `CC(=O)Nc1ccc(S(=O)(=O)N2CCC(NC(C)=O)(c3cccc(F)c3)CC2)cc1`, the inhibition was 0% (inactive).

Consider `COCCn1c(=O)[nH]c2cc(C(=O)N3CCN(c4ccccc4OC)CC3)ccc2c1=O`, for which the inhibition is 2% (inactive).

Take `Cc1cc(NS(=O)(=O)c2ccc(NC(=O)COc3ccc(Cl)cc3)cc2)no1`: the inhibition was 9% (inactive).

As for `O=C(O)c1ccccc1C(=O)Nc1ccccc1`, the inhibition is 0% (inactive).

Regarding `CS(=O)(=O)Nc1ccc(C(=O)NCCc2ccccc2)cc1`, the inhibition was 0% (inactive).

For the molecule `OCc1nc2ccccc2n1CC(O)Cn1ccc2ccccc21` (stereo not given), the inhibition is 1% (inactive).

As to `Cc1nn(-c2ccccc2)c2sc(C(=O)N3CCOCC3)cc12`, the inhibition was 0% (inactive).

With `O=C(CSc1nnc(-c2ccccc2)o1)NC1CCCCC1`, the inhibition was 0% (inactive).

As for `O=C(Nc1cccnc1)c1ccc2c(c1)C(=O)N(Cc1cccnc1)C2=O`, the inhibition is 0% (inactive).

Regarding `NS(=O)(=O)c1cc2c(cc1Cl)NCNS2(=O)=O`, the inhibition is 0% (inactive).

`Cc1ccc(C)c(NC(=O)CC(NCCCN2CCOCC2)C(=O)O)c1` (stereo not given): the inhibition is 7% (inactive).

For orientation: inhibition means how much of the control response was suppressed.
